# CHT allo act: allosterically activates the human high affinity choline transporter; Q9GZV3; CHT-expressing cells, membrane potential dye, choline EC20; hits give high values; LV-AA mutant CHT in HEK293 cells; B-score at 10 µM; hit rate 0.49% among 310,000; AID 488977;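 active = initial fluorescence not abnormally high and integrated response B-score, plate-corrected, over 3 SD above library mean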
# CHT inh: human CHT choline transport inhibition; Q9GZV3; CHT-expressing cells, membrane potential dye, choline response; hits give low values; B-score at 10 µM; hit rate 0.86% among 310,000;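 active = B-score over 3 SD under the library average, and starting fluorescence ratio not unusually high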;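 note: choline stimulus applied at its EC90 after an EC20 pre-addition; B-score computed on integrated fluorescence ratio after choline addition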
# ANO1 activ: activates or potentiates the mouse TMEM16A chloride channel; Q8BHY3; HEK293 TMEM16A/YFP-H148Q/I152L, iodide quench fluorescence; hits give low values; hit rate 0.3% among 340,000; B-score at 10 µM;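 active = fluorescence-ratio B-score plate-corrected deviation score at least 3 library SD below zero, with starting fluorescence score within 5 deviations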;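 note: channel opened by trigger with iodide after compound preincubation; score built on the fluorescence ratio of max minus min over baseline; more negative score means more quench and so TMEM16A activation or potentiation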
# Target sequence (Q8BHY3 whole entry, looked up): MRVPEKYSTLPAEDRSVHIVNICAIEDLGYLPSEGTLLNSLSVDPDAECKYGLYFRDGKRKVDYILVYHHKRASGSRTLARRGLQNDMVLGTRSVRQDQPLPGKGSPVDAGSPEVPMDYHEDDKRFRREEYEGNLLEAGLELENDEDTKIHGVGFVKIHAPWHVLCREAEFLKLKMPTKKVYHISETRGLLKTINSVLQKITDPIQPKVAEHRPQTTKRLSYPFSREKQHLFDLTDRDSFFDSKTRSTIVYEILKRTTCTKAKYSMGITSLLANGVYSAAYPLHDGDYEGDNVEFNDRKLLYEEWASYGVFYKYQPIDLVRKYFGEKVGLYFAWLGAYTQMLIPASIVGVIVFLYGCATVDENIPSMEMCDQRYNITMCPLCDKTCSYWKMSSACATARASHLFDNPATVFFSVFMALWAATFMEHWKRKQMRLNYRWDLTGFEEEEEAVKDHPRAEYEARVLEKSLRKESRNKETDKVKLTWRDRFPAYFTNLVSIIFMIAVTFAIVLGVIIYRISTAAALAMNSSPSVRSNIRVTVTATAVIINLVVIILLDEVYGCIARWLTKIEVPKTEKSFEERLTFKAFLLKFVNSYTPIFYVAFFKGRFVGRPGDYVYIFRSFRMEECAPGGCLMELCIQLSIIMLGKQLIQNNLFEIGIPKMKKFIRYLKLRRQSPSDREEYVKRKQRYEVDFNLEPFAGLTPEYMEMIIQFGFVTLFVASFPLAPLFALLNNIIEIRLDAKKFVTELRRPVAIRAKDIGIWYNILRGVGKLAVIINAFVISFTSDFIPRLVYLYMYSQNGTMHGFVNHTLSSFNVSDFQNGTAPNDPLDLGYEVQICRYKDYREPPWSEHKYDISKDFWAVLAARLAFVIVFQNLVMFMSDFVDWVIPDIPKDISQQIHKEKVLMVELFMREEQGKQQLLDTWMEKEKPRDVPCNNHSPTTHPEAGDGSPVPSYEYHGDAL
# ANO1 block: mouse TMEM16A channel inhibition, primary screen; Q8BHY3; HEK293 TMEM16A/YFP iodide influx fluorescence, ionomycin; normalized B-score (activity score, 25-100; higher = stronger inhibition) at 10 µM; hit rate 1.2% among 310,000;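 active = ratio plate-corrected score three or more library SD toward inhibition, starting fluorescence score within five deviations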;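 note: score derived from kinetic fluorescence span divided by baseline fluorescence per well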
# CHT inh conf: human CHT inhibition, confirmatory screen. CHT-expressing cells, choline membrane potential dye; LV-to-AA substituted CHT, HEK293 cells. shares compounds with CHT inh. hit rate 70% among 2,400. AID 493221. CHT activity remaining % of control (hits give low values), % at 10 µM;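 active = choline transporter activity left, mean of duplicates at 10 µM, below buffer-only control mean minus 3 SD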;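 note: depolarization triggered by choline at its EC90 following an EC20 pre-addition; 0% = hemicholinium-3 full block and 100% = buffer-only control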
# HEK293 CHT ctr: CHT inhibitor counter-screen hit in parental HEK293 cells; shares compounds with CHT inh; membrane potential dye, choline response; active = decrease or increase beyond buffer ±3SD; membrane potential ratio readout (active if shifted either direction beyond buffer ±3SD; no single direction) at 10 µM; hit rate 4% among 2,400; AID 493222;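 note: parental cells lack the transporter so any hit is non-specific; ratio is peak minus trough fluorescence over baseline after EC90 choline challenge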
# * marks the source's active call; other numbers are inactive results; i = inactive; · = no result shown; ! = not confirmed by another sample. Sampled rows, rich in hits. Any-hit rate of the full collection: about 2.4%.
SMILES,CHT allo act,CHT inh,ANO1 activ,ANO1 block,CHT inh conf,HEK293 CHT ctr
CCOC(=O)N1CCN(C(=O)c2ccc3nc(N4CCC(C)CC4)sc3c2)CC1,i,-7.2*,i,i,69.3%*,i
Cc1cc2n(n1)C(c1ccc3c(c1)OCO3)Nc1c(C)cccc1-2 (configuration not stated),i,-5.08*,·,i,i,i
CCCCC1(CC)SCC(=O)NC1=O (configuration not stated),·,·,i,·,·,·
Cn1c(=O)[nH]c2nnc(-c3ccc(Cl)c(Cl)c3)nc2c1=O,i,-4.98*,i,i,34.4%*,i
CCCN1CC(=O)N2Cc3[nH]c4ccccc4c3C[C@H]2C1=O,i,i,i,i,·,·
Cc1ccc(NC(=S)Nc2ccc3nc(-c4ccccn4)c(-c4ccccn4)nc3c2)cc1C,i,-5.31*,i,i,60.2%*,i
S=C(NCc1ccccn1)Nc1ccc(Cl)cc1Cl,i,-5.16*,i,i,53.4%*,i
CC(C)CCNC(=O)COc1ccc2c(c1)C(=O)CC(C)(C)O2,i,i,i,i,·,·
O=C(NN1C(=O)/C(=C/c2cccc(O)c2)SC1=S)c1ccccc1O,i,-5.23*,i,i,67.8%*,i
COc1ccc(S(=O)(=O)Nc2ccc3c(c2)n(C)c(=O)n3C)cc1F,i,i,i,i,·,·
CC(C)NC(=O)Cn1nc(C(F)(F)F)c2c1CCC2,i,i,i,i,·,·
CCCCC1=CC2=CC(=O)C(C)(OC(=O)CCC(=O)OC)C(=O)C2=CO1 (configuration not stated),i,i,·,i,·,·
O=C(O)CC(Cc1ccc(Cl)cc1)C(=O)Nc1cc(Cl)ccc1Cl (configuration not stated),i,-5.34*,i,i,52.8%*,i
O=C(COC(=O)Cc1cccc(C(F)(F)F)c1)NC(=O)NC1CCCC1,·,·,i,·,·,·
CC1CCCN(C(=S)Nc2ccc(S(=O)(=O)N3CCCCC3)cc2)C1 (configuration not stated),i,-12.8*,i,i,i,i
CCCCCc1c2c(cc(O)c1C(=O)O)OC(=O)c1c(cc(OC)cc1C(=O)CCCC)O2,i,-5.33*,i,100*,35.3%*,i
O=C(c1cccc(OC2CCN(Cc3ccc(F)cc3Cl)CC2)c1)N1CCCC1,i,-5.36*,i,i,36.4%*,i
Cc1[nH]nc2c1-c1nc3ccccc3nc1C(C)(C)C2,i,-4.97*,i,25*,i,i
O=C(N/C(=C\c1ccc(Br)cc1)C(=O)N1CCOCC1)c1ccccc1Cl,i,-5.62*,i,i,i,i
C/C(=N\NC(=O)c1ccc(-c2ccccc2)cc1)c1cccc(N)c1,i,i,i,i,·,·
COc1cccc(N2CCN(C(c3ccccn3)c3nnnn3C(C)(C)C)CC2)c1 (configuration not stated),i,-5.04*,i,i,i,i
O=C(CCc1nnc(Cc2ccc(-c3ccccc3)cc2)o1)N1CCCC1,i,-5.42*,i,i,45.5%*,i
CCc1ccc(OC(C)C(=O)Nc2ccc(S(=O)(=O)Nc3nccs3)cc2)cc1 (configuration not stated),i,-5.02*,i,i,58.9%*,i
CCCCN(CCCC)S(=O)(=O)c1ccc(NC(=O)c2ccc([N+](=O)[O-])cc2Cl)cc1,i,-6.23*,i,i,70.4%*,i
CC(C)(C)NC(=O)c1ccc(COc2ccccc2Br)o1,i,-6.26*,i,i,i,i
SMILES,CHT allo act,CHT inh,ANO1 activ,ANO1 block,CHT inh conf,HEK293 CHT ctr
Cc1cccc(-c2nc(CN3CCCC(C(=O)NC4CCCC4)C3)c(C)o2)c1 (configuration not stated),i,-5.1*,i,i,i,i
COc1cccc(OC)c1OCCCCc1c(C)n[nH]c1C,i,i,i,i,·,·
CS/C(=C\[N+](=O)[O-])Nc1ccc(OC(F)(F)F)cc1,i,i,i,i,·,·
CCCc1cc(=O)[nH]c2nnc(SCC(=O)Nc3nnc(CC)s3)n12,·,·,i,·,·,·
O=C(Nc1nc2c(Br)cccc2s1)C1CC1,i,-5.67*,i,i,i,i
COc1cc2c(cc1OC)CN(C1CC(=O)N(c3c(C)cccc3C)C1=O)CC2 (configuration not stated),i,i,i,i,·,·
COC(=O)CCC(=O)c1oc2ccc(Cl)cc2c1NC(=O)CCCN1C(=O)c2ccccc2C1=O,i,i,i,i,·,·
Cc1cc(N(CCO)CCO)ccc1N=Nc1cc(F)ccc1F,i,-5.43*,i,i,56.0%*,i
CN(c1ccccc1C(=O)N1CCc2ccccc2C1)S(C)(=O)=O,i,i,i,i,·,·
CCCNC(=O)c1ccccc1NC(=O)c1ccc2c(c1)NC(=O)C(C)S2 (configuration not stated),i,-5.89*,i,i,65.2%*,i
CC1=C/C(=N\OS(=O)(=O)c2ccccc2)C(C)=CC1=O,i,-5.95*,-6.43*,100*,49.8%*,i
CCCCCC(=O)Nc1cc(S(=O)(=O)O)cc2cc(S(=O)(=O)O)cc(O)c12,·,·,i,·,·,·
Cc1n[nH]c(C)c1CCCCOc1ccccc1[N+](=O)[O-],i,-5.5*,i,i,52.0%*,i
COc1cccc(CNc2ccc(N3CCC(C)CC3)cc2)c1OC,i,-5.39*,i,i,53.6%*,i
O=C(c1cc2c([nH]c1=O)CCCC2)N1CCc2c([nH]c3ccccc23)C1c1ccccc1F (configuration not stated),i,-11.6*,i,i,29.6%*,i
COc1ccc(CC(=O)Nc2cccc(-c3nnc(-c4ccccc4)o3)c2)cc1OC,·,·,i,·,·,·
COc1cccc(OC)c1NC(=O)Cc1nn(C)c(=O)c2ccccc12,i,i,i,i,·,·
Cc1oc2c(O)c(O)ccc2c(=O)c1-c1ccc(Cl)cc1,i,i,i,i,·,·
CC(=O)Nn1c(C)nnc1-n1nc(C)cc1C,i,i,i,i,·,·
CCN1CCN(c2cc(C)c3cc(NC(=S)N4CCCCC4)ccc3n2)CC1,i,-6.67*,i,i,47.4%*,i
O=C(CCC1CCCC1)NCCCNC(=O)CCC1CCCC1,i,-6.47*,i,i,37.9%*,i
Cc1ccc(N2C(=O)c3cccc([N+](=O)[O-])c3C2=O)cc1C,i,i,i,i,·,·
Cc1cc(=O)[nH]c(SCC(=O)Nc2ccc(F)cc2)c1C#N,i,-10.2*,i,i,62.2%*,i

# Screening results as filed in PubChem.
